Results published in the GenesisPotency data set.
Out of some 290,000 compounds screened, about 2,100 (0.72%) were called active. Roughly 4% stayed inconclusive and do not appear here. This is one part of a sample in which actives are shown more often than they occur. The call rests on the fitted dose curve; in most records, active means well fitted inhibition curve with a large enough effect; inconclusive means small, poorly fitted or top-dose-only effect, or effect the other way; inactive means flat fitted curve, though single readings scatter.

Biological target: Fructose-bisphosphate aldolase, Giardia intestinalis (strain ATCC 50803 / WB clone C6) (UniProt A8B2U2)
Sequence (A8B2U2 whole entry, looked up, natural form): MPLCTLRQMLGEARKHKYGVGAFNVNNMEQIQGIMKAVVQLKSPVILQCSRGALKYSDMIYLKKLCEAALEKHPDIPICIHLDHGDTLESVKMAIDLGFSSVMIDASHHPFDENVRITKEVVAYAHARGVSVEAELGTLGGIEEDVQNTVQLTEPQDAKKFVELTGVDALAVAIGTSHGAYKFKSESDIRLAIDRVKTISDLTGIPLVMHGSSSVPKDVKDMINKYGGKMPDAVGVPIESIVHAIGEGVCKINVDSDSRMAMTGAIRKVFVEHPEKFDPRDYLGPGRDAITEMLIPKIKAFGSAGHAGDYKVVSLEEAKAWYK
Experiment: qHTS Assay for Inhibitors of Fructose-1,6-bisphosphate Aldolase from Giardia Lamblia

| Structure (SMILES) | outcome |
| --- | --- |
| N.N.[Cl][Pt][Cl] | active |
